This passage reports binding signal results from PMC7862700, “An all-to-all approach to the identification of sequence-specific readers for epigenetic DNA modifications on cytosine”.

Experiment in all cases: DAPPL (digital affinity profiling via proximity ligation, sequencing); 10 mM Tris-HCl pH 7.5, 50 mM NaCl, 1 mM DTT, 4% glycerol, room temperature, 30 min; GST-TFs on glutathione beads, 16-mer random dsDNA library, 0.1% formaldehyde crosslink after washing; high values mean tight binding
One assay concerns the target T1, FEV (Homo sapiens, UniProt Q99581 1-238).
T1 sequence: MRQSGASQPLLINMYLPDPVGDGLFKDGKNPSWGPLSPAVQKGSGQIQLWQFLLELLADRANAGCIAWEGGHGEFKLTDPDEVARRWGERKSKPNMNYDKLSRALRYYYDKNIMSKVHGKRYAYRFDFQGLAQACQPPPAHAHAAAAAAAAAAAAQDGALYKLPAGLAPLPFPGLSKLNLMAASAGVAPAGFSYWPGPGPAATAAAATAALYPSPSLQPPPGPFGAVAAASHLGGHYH
The conditions noted are these: protein: recombinant; tags: N-terminal GST; dsDNA, one strand shown. The method in brief: (§1)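 A tag-only sample was pooled with DNA-barcoded human transcription factors that had been expressed in yeast as GST fusions and captured on glutathione beads. The pools were incubated for 30 min at room temperature with 200 nmole of a random double-stranded 16-mer DNA library in Tris/NaCl/DTT/glycerol buffer, then washed, crosslinked with 0.1% formaldehyde, proximity-ligated (BsaI/T4 ligase, 1 h, 37 °C), PCR-amplified and sequenced on an Illumina NextSeq500. Binding signal is each hexamer's read frequency for a factor divided by its frequency for the tag-only sample.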

A further assay addresses ETV5 (Homo sapiens, UniProt P41161 1-510). The conditions noted are these: protein: recombinant; tags: N-terminal GST; dsDNA, one strand shown. The method in brief:
as §1

The target of the next assay is HSF1 (Homo sapiens, UniProt Q00613 1-529). The settings on record: protein: recombinant; tags: N-terminal GST; chain copies: 3; dsDNA, one strand shown. The method in brief:
as §1

Another assay concerns the target T2, SPIC (Homo sapiens, UniProt Q8N5J4 1-248).
T2 sequence: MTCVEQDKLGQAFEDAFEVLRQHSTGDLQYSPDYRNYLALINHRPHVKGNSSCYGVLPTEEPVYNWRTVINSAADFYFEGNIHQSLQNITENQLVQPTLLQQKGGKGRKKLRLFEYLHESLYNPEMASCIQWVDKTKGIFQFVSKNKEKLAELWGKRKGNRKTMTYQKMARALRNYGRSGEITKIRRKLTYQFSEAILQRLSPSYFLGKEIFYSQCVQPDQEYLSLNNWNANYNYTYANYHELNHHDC
The conditions noted are these: protein: recombinant; tags: N-terminal GST; dsDNA, one strand shown. In outline:
as §1

Another assay addresses ELF4 (Homo sapiens, UniProt Q99607 1-663). The conditions noted are these: protein: recombinant; tags: N-terminal GST; dsDNA, one strand shown. In outline: as §1
The target of another assay is T3, ELK4 (Homo sapiens, UniProt P28324-2 1-405).
T3 sequence: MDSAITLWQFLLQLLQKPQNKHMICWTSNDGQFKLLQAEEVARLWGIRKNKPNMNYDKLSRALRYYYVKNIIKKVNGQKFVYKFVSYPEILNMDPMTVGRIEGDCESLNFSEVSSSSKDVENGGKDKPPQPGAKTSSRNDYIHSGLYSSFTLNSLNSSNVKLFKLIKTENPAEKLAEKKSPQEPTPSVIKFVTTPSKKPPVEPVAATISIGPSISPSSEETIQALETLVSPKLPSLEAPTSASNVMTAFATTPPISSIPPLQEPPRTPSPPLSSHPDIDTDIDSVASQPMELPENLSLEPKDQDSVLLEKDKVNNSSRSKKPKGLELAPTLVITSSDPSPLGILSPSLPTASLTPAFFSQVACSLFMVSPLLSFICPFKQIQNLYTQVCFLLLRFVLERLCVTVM
The conditions noted are these: protein: recombinant; tags: N-terminal GST; dsDNA, one strand shown. The method in brief: as §1

The target of another assay is T4, ETV2 (Homo sapiens, UniProt O00321 1-342).
T4 sequence: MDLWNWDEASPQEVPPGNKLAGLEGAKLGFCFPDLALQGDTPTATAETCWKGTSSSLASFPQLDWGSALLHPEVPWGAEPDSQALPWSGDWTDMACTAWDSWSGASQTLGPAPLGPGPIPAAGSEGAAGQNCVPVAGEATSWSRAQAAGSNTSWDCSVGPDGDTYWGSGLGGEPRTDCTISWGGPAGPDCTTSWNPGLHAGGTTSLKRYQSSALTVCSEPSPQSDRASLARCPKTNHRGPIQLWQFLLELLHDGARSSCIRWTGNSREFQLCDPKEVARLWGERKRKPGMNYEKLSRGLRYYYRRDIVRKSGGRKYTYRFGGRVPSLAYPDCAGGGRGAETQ
The settings on record: protein: recombinant; tags: N-terminal GST; dsDNA, one strand shown. In outline: as §1

Another assay concerns the target T5, ELF3 (Homo sapiens, UniProt P78545 1-371).
T5 sequence: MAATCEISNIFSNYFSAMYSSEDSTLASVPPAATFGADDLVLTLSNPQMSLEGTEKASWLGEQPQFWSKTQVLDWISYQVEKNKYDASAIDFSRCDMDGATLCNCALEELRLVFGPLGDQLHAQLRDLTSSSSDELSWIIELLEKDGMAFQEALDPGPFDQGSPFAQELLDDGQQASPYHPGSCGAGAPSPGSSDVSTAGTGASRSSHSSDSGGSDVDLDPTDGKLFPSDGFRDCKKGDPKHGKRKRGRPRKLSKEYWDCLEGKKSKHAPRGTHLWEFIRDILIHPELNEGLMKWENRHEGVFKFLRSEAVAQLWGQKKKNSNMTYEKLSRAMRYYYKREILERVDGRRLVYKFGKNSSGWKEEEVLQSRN
The conditions noted are these: protein: recombinant; tags: N-terminal GST; dsDNA, one strand shown. The method in brief: as §1

A further assay deals with CRX (Homo sapiens, UniProt O43186 1-299). The settings on record: protein: recombinant; tags: N-terminal GST; dsDNA, one strand shown. The method in brief:
as §1

A further assay addresses ETV1 (Homo sapiens, UniProt P50549 1-477). The settings on record: protein: recombinant; tags: N-terminal GST; dsDNA, one strand shown. The method in brief:
as §1

Another assay has as its target T6, ERF (Homo sapiens, UniProt P50548 1-548).
T6 sequence: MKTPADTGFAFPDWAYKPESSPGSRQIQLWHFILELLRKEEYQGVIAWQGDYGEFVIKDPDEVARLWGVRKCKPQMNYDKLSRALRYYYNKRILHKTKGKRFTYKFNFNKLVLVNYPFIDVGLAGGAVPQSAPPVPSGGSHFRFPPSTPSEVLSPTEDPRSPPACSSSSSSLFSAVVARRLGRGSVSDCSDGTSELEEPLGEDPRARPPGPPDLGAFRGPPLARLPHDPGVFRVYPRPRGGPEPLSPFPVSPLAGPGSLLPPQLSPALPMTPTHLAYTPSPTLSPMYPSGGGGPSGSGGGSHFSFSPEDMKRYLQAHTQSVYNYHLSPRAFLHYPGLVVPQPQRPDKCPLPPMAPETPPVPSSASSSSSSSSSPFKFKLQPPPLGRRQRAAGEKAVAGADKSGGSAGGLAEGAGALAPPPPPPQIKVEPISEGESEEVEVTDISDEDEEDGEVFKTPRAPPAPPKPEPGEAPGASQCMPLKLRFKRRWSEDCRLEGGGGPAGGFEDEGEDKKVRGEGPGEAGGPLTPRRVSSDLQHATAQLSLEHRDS
The settings on record: protein: recombinant; tags: N-terminal GST; dsDNA, one strand shown. In outline:
as §1

In another assay the target is T7, ETV3L (Homo sapiens, UniProt Q6ZN32 1-361).
T7 sequence: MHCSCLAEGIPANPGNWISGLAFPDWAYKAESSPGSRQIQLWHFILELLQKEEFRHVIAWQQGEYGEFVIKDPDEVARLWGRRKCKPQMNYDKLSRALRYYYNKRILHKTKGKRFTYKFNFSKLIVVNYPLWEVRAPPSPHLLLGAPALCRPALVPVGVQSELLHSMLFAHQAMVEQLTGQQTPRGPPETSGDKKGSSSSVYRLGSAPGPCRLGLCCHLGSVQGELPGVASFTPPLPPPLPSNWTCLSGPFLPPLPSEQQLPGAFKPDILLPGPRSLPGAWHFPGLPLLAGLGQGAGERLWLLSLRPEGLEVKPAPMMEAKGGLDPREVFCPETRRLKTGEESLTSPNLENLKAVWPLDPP
The settings on record: protein: recombinant; tags: N-terminal GST; dsDNA, one strand shown. The method in brief:
as §1

The next assay deals with T8, ETS2 (Homo sapiens, UniProt P15036 1-469).
T8 sequence: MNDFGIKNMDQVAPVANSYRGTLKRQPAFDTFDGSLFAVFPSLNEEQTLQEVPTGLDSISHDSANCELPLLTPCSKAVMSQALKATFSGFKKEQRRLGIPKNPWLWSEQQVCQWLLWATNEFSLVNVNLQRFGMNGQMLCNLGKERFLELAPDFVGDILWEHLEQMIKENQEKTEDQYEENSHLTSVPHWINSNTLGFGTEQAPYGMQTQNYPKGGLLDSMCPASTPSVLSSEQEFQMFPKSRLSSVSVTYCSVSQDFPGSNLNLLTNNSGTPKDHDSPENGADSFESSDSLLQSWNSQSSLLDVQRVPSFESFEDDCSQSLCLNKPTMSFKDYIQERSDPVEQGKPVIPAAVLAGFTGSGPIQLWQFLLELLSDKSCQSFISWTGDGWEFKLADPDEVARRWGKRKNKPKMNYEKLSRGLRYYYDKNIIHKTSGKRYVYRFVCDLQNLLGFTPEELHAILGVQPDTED
The settings on record: protein: recombinant; tags: N-terminal GST; dsDNA, one strand shown. In outline: as §1

The target of the next assay is T9, SPDEF (Homo sapiens, UniProt O95238 1-335).
T9 sequence: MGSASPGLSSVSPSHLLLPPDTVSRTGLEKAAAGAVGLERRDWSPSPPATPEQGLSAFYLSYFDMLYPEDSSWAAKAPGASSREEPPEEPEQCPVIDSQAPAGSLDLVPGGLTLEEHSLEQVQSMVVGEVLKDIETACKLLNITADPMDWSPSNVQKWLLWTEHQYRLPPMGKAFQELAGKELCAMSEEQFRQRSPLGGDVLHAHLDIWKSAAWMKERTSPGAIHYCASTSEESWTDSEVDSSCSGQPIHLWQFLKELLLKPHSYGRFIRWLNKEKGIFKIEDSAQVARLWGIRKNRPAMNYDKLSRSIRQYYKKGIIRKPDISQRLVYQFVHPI
The settings on record: protein: recombinant; tags: N-terminal GST; dsDNA, one strand shown. The method in brief: as §1

The next assay addresses T10, ETV7 (Homo sapiens, UniProt Q9Y603 1-341).
T10 sequence: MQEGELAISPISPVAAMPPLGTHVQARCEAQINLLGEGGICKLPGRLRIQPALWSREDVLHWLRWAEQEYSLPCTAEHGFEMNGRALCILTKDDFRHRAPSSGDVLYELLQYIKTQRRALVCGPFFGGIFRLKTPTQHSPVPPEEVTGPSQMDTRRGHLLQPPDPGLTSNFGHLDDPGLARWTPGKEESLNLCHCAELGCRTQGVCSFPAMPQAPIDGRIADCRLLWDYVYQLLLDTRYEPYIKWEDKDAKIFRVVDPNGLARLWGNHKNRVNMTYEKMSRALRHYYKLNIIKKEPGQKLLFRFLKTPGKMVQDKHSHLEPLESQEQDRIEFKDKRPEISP
The settings on record: protein: recombinant; tags: N-terminal GST; dsDNA, one strand shown. The method in brief: as §1

In the next assay the target is T11, ELF5 (Homo sapiens, UniProt Q9UKW6-2 1-255).
T11 sequence: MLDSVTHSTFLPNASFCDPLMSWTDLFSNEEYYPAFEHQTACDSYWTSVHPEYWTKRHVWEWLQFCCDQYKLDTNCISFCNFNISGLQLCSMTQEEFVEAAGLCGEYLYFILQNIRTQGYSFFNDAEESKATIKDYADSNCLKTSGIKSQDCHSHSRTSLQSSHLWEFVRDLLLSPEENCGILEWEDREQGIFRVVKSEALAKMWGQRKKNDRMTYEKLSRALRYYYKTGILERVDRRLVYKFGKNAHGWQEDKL
The settings on record: protein: recombinant; tags: N-terminal GST; dsDNA, one strand shown. The method in brief: as §1

Another assay deals with T12, ETV3 (Homo sapiens, UniProt P41162-2 1-143).
T12 sequence: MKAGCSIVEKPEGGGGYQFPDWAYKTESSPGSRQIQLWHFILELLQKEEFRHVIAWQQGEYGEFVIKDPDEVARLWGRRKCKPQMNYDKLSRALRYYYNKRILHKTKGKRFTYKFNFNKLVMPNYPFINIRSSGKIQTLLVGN
The settings on record: protein: recombinant; tags: N-terminal GST; dsDNA, one strand shown. In outline: as §1

The target of the next assay is ETV6 (Homo sapiens, UniProt P41212 1-452). The settings on record: protein: recombinant; tags: N-terminal GST; dsDNA, one strand shown. In outline: as §1
Sequence of ETV6 (P41212 whole entry): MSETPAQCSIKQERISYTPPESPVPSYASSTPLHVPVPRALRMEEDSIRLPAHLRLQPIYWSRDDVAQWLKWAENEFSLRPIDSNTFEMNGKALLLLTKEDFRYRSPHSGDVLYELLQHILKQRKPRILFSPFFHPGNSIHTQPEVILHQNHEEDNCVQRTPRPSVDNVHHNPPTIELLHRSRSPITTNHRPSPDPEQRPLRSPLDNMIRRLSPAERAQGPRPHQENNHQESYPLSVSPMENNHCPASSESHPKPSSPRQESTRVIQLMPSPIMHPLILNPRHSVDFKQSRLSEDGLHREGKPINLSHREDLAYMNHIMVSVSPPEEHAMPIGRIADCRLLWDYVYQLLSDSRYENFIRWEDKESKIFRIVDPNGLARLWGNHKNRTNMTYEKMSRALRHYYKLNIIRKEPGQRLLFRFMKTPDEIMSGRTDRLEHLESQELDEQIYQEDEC

Sequence of HSF1 (Q00613 whole entry): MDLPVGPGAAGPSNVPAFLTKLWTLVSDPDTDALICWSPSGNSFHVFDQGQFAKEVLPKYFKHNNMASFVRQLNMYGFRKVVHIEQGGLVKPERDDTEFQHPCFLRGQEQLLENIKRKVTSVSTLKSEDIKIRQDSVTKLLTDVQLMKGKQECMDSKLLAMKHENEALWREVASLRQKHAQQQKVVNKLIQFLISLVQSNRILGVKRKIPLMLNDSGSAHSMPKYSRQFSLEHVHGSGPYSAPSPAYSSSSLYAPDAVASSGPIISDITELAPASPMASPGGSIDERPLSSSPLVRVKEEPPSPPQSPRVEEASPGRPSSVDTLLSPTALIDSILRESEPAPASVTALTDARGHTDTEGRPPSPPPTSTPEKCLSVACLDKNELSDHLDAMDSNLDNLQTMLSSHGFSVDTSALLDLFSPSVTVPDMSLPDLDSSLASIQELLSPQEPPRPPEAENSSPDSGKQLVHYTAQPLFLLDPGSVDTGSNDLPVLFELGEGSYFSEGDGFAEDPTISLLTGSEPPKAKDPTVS
Sequence of CRX (O43186 whole entry): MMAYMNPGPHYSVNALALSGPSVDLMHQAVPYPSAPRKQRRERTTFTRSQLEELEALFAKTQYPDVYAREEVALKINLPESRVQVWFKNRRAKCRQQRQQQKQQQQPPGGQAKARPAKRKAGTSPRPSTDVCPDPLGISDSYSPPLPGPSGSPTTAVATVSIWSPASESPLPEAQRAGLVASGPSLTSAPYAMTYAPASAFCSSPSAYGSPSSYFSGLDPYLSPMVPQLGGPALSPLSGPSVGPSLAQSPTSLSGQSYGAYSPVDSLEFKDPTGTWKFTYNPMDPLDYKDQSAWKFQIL
Sequence of ELF4 (Q99607 whole entry): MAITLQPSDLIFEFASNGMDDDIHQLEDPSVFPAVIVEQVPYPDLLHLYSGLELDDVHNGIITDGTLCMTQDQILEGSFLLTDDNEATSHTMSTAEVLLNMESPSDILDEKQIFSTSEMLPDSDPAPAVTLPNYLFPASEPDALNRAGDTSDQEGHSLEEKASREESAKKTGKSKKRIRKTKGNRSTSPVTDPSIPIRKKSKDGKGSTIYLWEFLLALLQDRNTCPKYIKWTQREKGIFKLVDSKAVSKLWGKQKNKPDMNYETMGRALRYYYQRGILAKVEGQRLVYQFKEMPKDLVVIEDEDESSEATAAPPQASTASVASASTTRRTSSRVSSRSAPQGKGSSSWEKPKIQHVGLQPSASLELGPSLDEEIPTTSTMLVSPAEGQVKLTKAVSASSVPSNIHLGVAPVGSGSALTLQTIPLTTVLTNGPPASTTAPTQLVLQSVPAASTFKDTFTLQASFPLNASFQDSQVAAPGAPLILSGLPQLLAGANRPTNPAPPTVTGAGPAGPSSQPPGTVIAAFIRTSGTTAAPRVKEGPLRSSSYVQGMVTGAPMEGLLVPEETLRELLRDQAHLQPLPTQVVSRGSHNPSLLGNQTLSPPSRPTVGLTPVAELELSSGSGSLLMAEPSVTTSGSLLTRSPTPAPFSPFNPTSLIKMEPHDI
Sequence of ETV5 (P41161 whole entry): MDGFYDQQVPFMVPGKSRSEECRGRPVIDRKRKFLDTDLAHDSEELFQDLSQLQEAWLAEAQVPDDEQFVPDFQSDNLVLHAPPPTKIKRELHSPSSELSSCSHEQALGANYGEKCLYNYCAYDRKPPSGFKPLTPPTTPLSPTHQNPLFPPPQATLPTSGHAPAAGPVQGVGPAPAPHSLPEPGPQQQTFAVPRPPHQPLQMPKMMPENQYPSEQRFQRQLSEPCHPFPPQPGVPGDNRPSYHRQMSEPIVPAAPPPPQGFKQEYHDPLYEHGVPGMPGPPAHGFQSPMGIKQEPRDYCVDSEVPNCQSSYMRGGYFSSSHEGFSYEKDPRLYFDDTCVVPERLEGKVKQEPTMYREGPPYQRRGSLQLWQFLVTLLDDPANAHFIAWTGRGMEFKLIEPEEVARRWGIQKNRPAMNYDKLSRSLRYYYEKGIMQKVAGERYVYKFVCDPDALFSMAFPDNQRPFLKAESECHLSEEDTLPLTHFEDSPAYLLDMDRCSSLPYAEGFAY
Sequence of ETV1 (P50549 whole entry): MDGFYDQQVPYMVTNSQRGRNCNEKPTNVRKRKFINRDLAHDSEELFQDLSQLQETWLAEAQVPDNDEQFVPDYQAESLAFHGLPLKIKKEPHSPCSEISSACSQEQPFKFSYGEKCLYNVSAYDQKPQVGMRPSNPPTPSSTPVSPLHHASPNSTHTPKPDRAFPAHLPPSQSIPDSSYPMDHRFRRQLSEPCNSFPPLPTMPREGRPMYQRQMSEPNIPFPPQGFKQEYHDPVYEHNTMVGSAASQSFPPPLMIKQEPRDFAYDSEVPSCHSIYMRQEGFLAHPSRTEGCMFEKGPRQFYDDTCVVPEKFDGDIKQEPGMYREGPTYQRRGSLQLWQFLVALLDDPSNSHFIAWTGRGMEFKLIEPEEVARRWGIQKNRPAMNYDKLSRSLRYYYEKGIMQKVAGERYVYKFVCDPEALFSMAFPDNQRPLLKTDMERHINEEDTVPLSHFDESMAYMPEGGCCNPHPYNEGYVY

CTATAC: the binding signal is 1.3 fold enrichment (6-mer frequency, TF over GST control) in the assay with FEV; 1.22 fold enrichment (6-mer frequency, TF over GST control) in the assay with ETV5; 1.14 fold enrichment (6-mer frequency, TF over GST control) in the assay with HSF1; 1.21 fold enrichment (6-mer frequency, TF over GST control) in the assay with SPIC; 1.29 fold enrichment (6-mer frequency, TF over GST control) with ELF4; 1.07 fold enrichment (6-mer frequency, TF over GST control) in the assay with ELK4. Moreover, the binding signal was 1.4 fold enrichment (6-mer frequency, TF over GST control) with ETV2; 1.24 fold enrichment (6-mer frequency, TF over GST control) with ELF3; 1.19 fold enrichment (6-mer frequency, TF over GST control) with CRX; 1.29 fold enrichment (6-mer frequency, TF over GST control) in the assay with ETV1; 1.21 fold enrichment (6-mer frequency, TF over GST control) in the assay with ERF; 1.19 fold enrichment (6-mer frequency, TF over GST control) in the assay with ETV3L. Further, the binding signal with ETS2 was 1.28 fold enrichment (6-mer frequency, TF over GST control); with SPDEF, 1.39 fold enrichment (6-mer frequency, TF over GST control); in the assay with ETV7 it was 1.19 fold enrichment (6-mer frequency, TF over GST control); with ELF5 it was 1.26 fold enrichment (6-mer frequency, TF over GST control); in the assay with ETV3 it was 1.24 fold enrichment (6-mer frequency, TF over GST control); with ETV6, 1.28 fold enrichment (6-mer frequency, TF over GST control).
